In paper PMC7819943, “Rice protein-binding microarrays: a tool to detect cis-acting elements near promoter regions in rice”:
The full ranking holds about 35,000 sequences; the median of “fluorescence intensity (a.u.)” is about 10,000, and the highest 2% start at about 52,000. The sample as a whole holds a higher share of the highest values than the screen did.

molecular target: T1, OsWOX13 (Oryza sativa, UniProt Q5QMM3 1-267); experiment: protein-binding microarray (RPBM); PBS, 2% BSA, 51.3 ng/ul salmon testes DNA, 50 uM zinc acetate, 200 nM TF, 25 C, 1 h; high values mean tight binding; conditions: protein: recombinant; tags: N-terminal polyhistidine and DsRed monomer fusion (pET32a); label: CyDye5-dUTP incorporated in the synthesized complementary strand; 3' TTTTT single-stranded linker to array surface; dsDNA, one strand shown
T1 sequence: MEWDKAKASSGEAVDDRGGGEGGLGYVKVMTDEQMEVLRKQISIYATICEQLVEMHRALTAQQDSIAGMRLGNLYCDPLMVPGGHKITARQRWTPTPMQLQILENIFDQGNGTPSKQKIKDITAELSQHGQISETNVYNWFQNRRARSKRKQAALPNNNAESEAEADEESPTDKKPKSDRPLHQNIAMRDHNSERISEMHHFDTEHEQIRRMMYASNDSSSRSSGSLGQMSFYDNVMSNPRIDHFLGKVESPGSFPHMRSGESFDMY
Procedure, shortened: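 The binding signal is fluorescence intensity per array feature (arbitrary units). Readings came from an Axon 4000B scanner after a washed, 2% BSA-blocked, double-stranded custom Agilent array had been incubated for 1 h at 25 °C with 200 nM protein and 50 µM zinc acetate. The protein was a Ni–NTA-purified transcription factor fused N-terminally to polyhistidine and DsRed, expressed in E. coli BL21-CodonPlus.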

| Sequence | binding signal |
| --- | --- |
| TTGGGAAACGGAGGAAGTAATTAATTAGTCTTTGTGGAAACGGAGTCACCTAGTGCAG | 3790 fluorescence intensity (a.u.) |
| ATGCAAAGTTGCAGGGATTGATTGGCTGTTTCGTTTGCTACGGAGTCACCTAGTGCAG | 21800 fluorescence intensity (a.u.) |
| AACCAATCACGTCGCAGATAAGGCCTGACAGGTGTGCCCCCGGAGTCACCTAGTGCAG | 32700 fluorescence intensity (a.u.) |
| TTATATTTAGATTGAAGCCAAAATAACCTAAGTTCACTATCGGAGTCACCTAGTGCAG | 8620 fluorescence intensity (a.u.) |
| GTAGTTAATTGTAAACACTGTACTAAGCAGTATACATTTTCGGAGTCACCTAGTGCAG | 20300 fluorescence intensity (a.u.) |
| TCCTCAATTAATTGCTGATCCTAATGCAGAGTTTCAGGTGCGGAGTCACCTAGTGCAG | 35500 fluorescence intensity (a.u.) |
| TATATATATATATATATATATATACCCACGTGAGGACGTACGGAGTCACCTAGTGCAG | 31500 fluorescence intensity (a.u.) |
| ATGGCTGGGTTGATTGATATGGAGTACAAACTAAGTGTAGCGGAGTCACCTAGTGCAG | 25000 fluorescence intensity (a.u.) |
| GAGATTTGTTTGATGTATCAGGGTGTCACGTTGTCATGTTCGGAGTCACCTAGTGCAG | 3440 fluorescence intensity (a.u.) |
| CCGTGATTAGCCATAAGTGCTACAGTAACCCACATGTGCTCGGAGTCACCTAGTGCAG | 57900 fluorescence intensity (a.u.) |
| TTTATATTATTTGTCAATCTTATTGTCAACTTATTAATCACGGAGTCACCTAGTGCAG | 5140 fluorescence intensity (a.u.) |
| TATTGATTTGATAAAACTAATTTAGCATTATAAATATTATCGGAGTCACCTAGTGCAG | 21300 fluorescence intensity (a.u.) |
| TTCGTGATTTATATAAAACATTCCCATGTTGAAACCCTAACGGAGTCACCTAGTGCAG | 15400 fluorescence intensity (a.u.) |
| ACCCATCACTAATCAGTAATCACAGTATTACTATTAAATTCGGAGTCACCTAGTGCAG | 9220 fluorescence intensity (a.u.) |
| GTGAAAATGATTGGTCTTTTGATTAACATATGCAGCTTATCGGAGTCACCTAGTGCAG | 53300 fluorescence intensity (a.u.) |
| GACGCCGTCAGCAATGATTGCCTTGCTAGCAGCTGCTTGACGGAGTCACCTAGTGCAG | 4390 fluorescence intensity (a.u.) |
| AAAATTACAGTCTTATTTAACTAAAATTACATATGTAAATCGGAGTCACCTAGTGCAG | 5170 fluorescence intensity (a.u.) |
| CGGTAGTGATTGATTCGGATGATTTCACCAGTAGGATTGGCGGAGTCACCTAGTGCAG | 65300 fluorescence intensity (a.u.) |
| TGAGAGTGGCATTTAATTGAATCCTATTATGATGGTGGCACGGAGTCACCTAGTGCAG | 16100 fluorescence intensity (a.u.) |
| TTAATTAATTGATCACTTCCAAATCATGTAGCAGTACTGTCGGAGTCACCTAGTGCAG | 65400 fluorescence intensity (a.u.) |
| CCAAAATTTGATAGAATCTATTCCGAAGCGTCCAATGTTTCGGAGTCACCTAGTGCAG | 33400 fluorescence intensity (a.u.) |
| TGATTAAATATAACTAAACTGTCAACGACATAATGCATTACGGAGTCACCTAGTGCAG | 3470 fluorescence intensity (a.u.) |
| ACTTAATTATTGTTATGATTCATTCATGCATAAAGCGGTGCGGAGTCACCTAGTGCAG | 55700 fluorescence intensity (a.u.) |

| Sequence | binding signal |
| --- | --- |
| TCGCTTAATTAATTTGGATTTGGATGCGGATCCCTCGCCTCGGAGTCACCTAGTGCAG | 56000 fluorescence intensity (a.u.) |
| CATAATGATTGCGTTGAACGTTGGTTGCTTGATCATCTTTCGGAGTCACCTAGTGCAG | 18600 fluorescence intensity (a.u.) |
| GCTAATTAACTGTGATTGCAAGAAGGAAAACCATAGAAGGCGGAGTCACCTAGTGCAG | 53800 fluorescence intensity (a.u.) |
| CCTAATTGACAAATGATTTCACCACGTCCCTTTCCATTTTCGGAGTCACCTAGTGCAG | 34200 fluorescence intensity (a.u.) |
| TCGCTTTGATTGACACTAAGAACCTCGCTGCGCATCTCGTCGGAGTCACCTAGTGCAG | 58600 fluorescence intensity (a.u.) |
| GGTCCAATCAACATGAATAACAAAACAAAGGAAATGGATTCGGAGTCACCTAGTGCAG | 17100 fluorescence intensity (a.u.) |
| GGATTAAATTATCAAATAGATTTGGCTGCCATGATGGCACCGGAGTCACCTAGTGCAG | 42600 fluorescence intensity (a.u.) |
| CTGATTGATTTAGCGGCTCAACATATATACCAAGGCGGCGCGGAGTCACCTAGTGCAG | 61100 fluorescence intensity (a.u.) |
| TTAACATGTAATCAATTAAATACTAATTATTATAAACGTGCGGAGTCACCTAGTGCAG | 53100 fluorescence intensity (a.u.) |
| GTTTAGCAAATCCAGCACCCATTATACAGACTTTCTATGCCGGAGTCACCTAGTGCAG | 65500 fluorescence intensity (a.u.) |
| TTAGATTATTGAGTCAGATTACTATAAGCTAGATTATTATCGGAGTCACCTAGTGCAG | 12500 fluorescence intensity (a.u.) |
| CAAAATATACTAATTTCTTCAAGCAAAGGTCCAGCCCATCCGGAGTCACCTAGTGCAG | 3240 fluorescence intensity (a.u.) |
| CCTGATTTCCTCCTTTCAGTGAAGTGTTAAACCCTAGCTACGGAGTCACCTAGTGCAG | 21500 fluorescence intensity (a.u.) |
| AAATAAATTTGAACTAAAATGAAAATTTGAAGGTATAGCACGGAGTCACCTAGTGCAG | 12600 fluorescence intensity (a.u.) |
| CTCTCTCTCTGATTAGTTAATTGAATACATTGTAAGGGCCCGGAGTCACCTAGTGCAG | 41200 fluorescence intensity (a.u.) |
| AGCGATTAGTAAGTGGATTGGATCTAACTAAGCTTGCTACCGGAGTCACCTAGTGCAG | 9310 fluorescence intensity (a.u.) |
| TGGATTTGTATGTCTTAATTGAAGTTAGGCTATAAATTTGCGGAGTCACCTAGTGCAG | 10300 fluorescence intensity (a.u.) |
| GAAATAATTAATCAATTAACGCTGATGTGTGAGCTGCGTACGGAGTCACCTAGTGCAG | 53800 fluorescence intensity (a.u.) |
| TTGAATTTAAATTTAAACGTATAGTGCCTTCCCTTTTACGCGGAGTCACCTAGTGCAG | 22900 fluorescence intensity (a.u.) |
| TTAAAATTAACTTTAAAATTTAAATTTAGATTTTAATTTTCGGAGTCACCTAGTGCAG | 25700 fluorescence intensity (a.u.) |
| CATATGACCAGTTTAACTGCCATCATGCAGACACACAGGACGGAGTCACCTAGTGCAG | 3410 fluorescence intensity (a.u.) |
| ATCACACCCTAAATTGACTGTATTTGTGCTGAATTTTACACGGAGTCACCTAGTGCAG | 12300 fluorescence intensity (a.u.) |
| GACTAATTAATAATTAGTTAATTGACTAATCAGGATAATTCGGAGTCACCTAGTGCAG | 46800 fluorescence intensity (a.u.) |
